Many of the other results were omitted from the sample, so hits are more common in it than they were.
GALR2 blocker: antagonists of human galanin receptor 2 (GALR2). O43603. GALR2-expressing cells, antagonist mode. inhibition, % at 4 µM. 140,000 tested, 0.39% active. AID 828; in the data active = inhibition above about 27%;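 note: cells stimulated with galanin 1-16 at roughly its EC80; 0% = agonist challenge control and 100% = basal control without agonist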
PostGolgi ctrl: yeast control strain growth, post-Golgi counter-screen | inhibition, % at 10 µM | efflux-deficient yeast background strain, growth absorbance A615, 16 h | 98,000 tested, 5% active
GALR2 agonist: GALR2 (human) receptor agonism. O43603. GALR2-expressing cells, agonist activation read-out. activation, % (no concentration beside the values). 140,000 tested, 0.48% active. AID 803; in the data active = activation above about 5%, passing the limit was not always enough;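 note: 0% = vehicle buffer wells and 100% = reference agonist at full effect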
PostGolgi yeast: growth inhibition of a yeast mutant, post-Golgi transport screen. post-Golgi transport phenotypic cell assay. inhibition, % at 10 µM. 98,000 tested, 0.9% active. AID 739;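 note: yeast cells grown in 1536-well plates; yeast grown about 18 h at 30C before absorbance read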
S1P2 blocker: blocks the human S1P2 receptor; O95136; AID 736; 97,000 tested, 0.21% active; inhibition, % at 5 µM; cell-based S1P2 antagonist assay, inhibition at 5 uM; in the data active = inhibition above about 45%;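 note: CRE beta-lactamase reporter cells expressing human S1P2 stimulated with S1P; 0% = agonist at EC80 alone and 100% = agonist plus reference antagonist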
Target sequence (O95136 whole entry, looked up): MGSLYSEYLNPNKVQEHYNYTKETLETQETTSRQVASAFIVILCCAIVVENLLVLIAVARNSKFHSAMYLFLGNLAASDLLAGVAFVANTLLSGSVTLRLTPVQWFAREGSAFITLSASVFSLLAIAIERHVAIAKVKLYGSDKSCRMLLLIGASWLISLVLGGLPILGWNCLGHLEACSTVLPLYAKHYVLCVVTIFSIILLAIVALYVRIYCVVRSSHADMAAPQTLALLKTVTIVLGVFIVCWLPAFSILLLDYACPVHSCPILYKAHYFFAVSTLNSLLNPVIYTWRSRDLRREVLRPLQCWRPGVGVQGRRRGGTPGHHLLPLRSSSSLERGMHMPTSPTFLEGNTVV
S1P2 ag: activates the human S1P2 receptor. O95136. S1P2-expressing cell line, agonist reporter read-out. activation, % at 4.5 µM. 97,000 tested, 0.46% active; in the data active = activation above about 16%;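 note: 0% = vehicle low control and 100% = maximal reference agonist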
GALR2 blk conf: GALR2 (human) antagonism confirmed; shares compounds with GALR2 blocker; GALR2-expressing cells, antagonist mode, inhibition; inhibition, % at 4 µM; 480 tested, 60% active; in the data active = inhibition above about 27%;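 note: cells stimulated with galanin at about its EC80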
BLA inhib ctr: beta-lactamase inhibition, GALR2 counterscreen; shares compounds with GALR2 blocker; 480 tested, 36% active; CHO NFAT-BLA reporter, beta-lactamase FRET, thapsigargin-stimulated; inhibition, % at 4.2 µM;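 active = inhibition above the mean inhibition across tested compounds plus 3 SD, cut at about 27% in these data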;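 note: 0% = 500 nM thapsigargin stimulated wells and 100% = unstimulated BSA only wells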
* marks the source's active call; other numbers are inactive results; / = no result given. Cut-off read from the data, not from the text of the source, unless noted: active = inhibition above about 30%; inactive = the rest.

SMILES	GALR2 blocker	PostGolgi ctrl	GALR2 agonist	PostGolgi yeast	S1P2 blocker	S1P2 ag	GALR2 blk conf	BLA inhib ctr
Cc1c(C(=O)NCC2COc3ccccc3O2)oc2ccc(S(=O)(=O)N3CCOCC3)cc12 (configuration not stated)	7.3	1.6	-0.9	-10.9	32.5	-8.9	/	/
COC(=O)CSc1nc(SCc2ccc(C)cc2)nc2c1CCCC2	2.2	8.2	-2.1	-2.4	-12.5	-6.2	/	/
Cc1cc(NC(=O)CCC(=O)N(CC(=O)NCC2CCCO2)Cc2ccc(F)cc2)no1 (configuration not stated)	8.4	/	-2.8	/	-5.7	-3.2	/	/
CC1CCC(C(C)C)C(OCC(O)CN2CCOCC2)C1 (configuration not stated)	-10.2	10.5	-1.1	9.2	-18.0	-4.6	/	/
Cc1cccc(NC(=O)/C=C/c2ccc([N+](=O)[O-])s2)c1	31.6*	/	0.3	/	/	/	46.0*	47.3*
COc1cc(OC)c(OC)cc1/C=C/C(=O)c1ccc(NS(=O)(=O)c2ccc(C)cc2)cc1	31.4*	/	-0.8	/	/	/	20.9	19.4
CN(C)c1nc(Nc2ccc(Cl)cc2)nc(OCC#N)n1	35.5*	4.8	-2.5	3.4	-7.6	-5.0	30.4*	14.1
COc1ccc(/C=N/NC(=O)c2cccc([N+](=O)[O-])c2)cc1OC(=O)c1ccc(C)cc1	-10.3	19.6	-2.5	-1.1	-7.1	-4.1	/	/
OC(COC(c1ccc(Cl)cc1)c1ccc(Cl)cc1)CN1CCN(c2ccccn2)CC1 (configuration not stated)	-4.0	/	-0.1	/	/	/	/	/
CN(C)c1ccc(C(=O)c2ccc(N(C)C)c3ccccc23)cc1	30.4*	/	0.6	/	3.7	4.0	32.9*	64.1*
COc1ccc(OCCNc2cc(Cl)ccc2[N+](=O)[O-])cc1	71.2*	-1.7	-3.7	-2.6	-1.3	0.6	10.7	5.2
Cc1cc([N+](=O)[O-])cnc1NC(C)c1ccccc1 (configuration not stated)	-12.4	13.5	-1.3	-10.5	9.1	-4.2	/	/
O=C(Nc1cccc(F)c1)c1sc(Cl)nc1-c1ccccc1	27.3*	/	-1.5	/	/	/	13.5	11.1
O=C(O)/C=C/C(=O)Nc1ccccc1-c1ccccc1	19.0	-5.3	-2.5	4.0	9.6	-8.7	/	/
Oc1sc(C=Nc2ccc(F)cc2)c2ccccc12	39.0*	5.5	-1.9	6.9	26.6	-7.5	27.1*	14.0
CCN(CC)c1ccc(/C=C(/C#N)c2nc3ccc(C)cc3[nH]2)c(OC(C)C)c1	33.6*	17.4	-4.3	-7.0	19.5	6.6	29.6*	36.9*
O=S(Cc1ccc(Cl)cc1)CC(O)COc1ccc(Cl)cc1 (configuration not stated)	-7.2	8.3	0.3	-0.5	17.1	-6.2	/	/
C=CCn1nc([N+](=O)[O-])nc1Sc1cccc2cccnc12	31.2*	/	-1.4	/	/	/	26.7	10.7
COc1ccc(S(=O)(=O)Nc2cc(Sc3ncn[nH]3)c(O)c3ccccc23)cc1	48.8*	9.7	0.0	16.8	4.6	-2.4	17.5	15.9
Cc1cc(N2C(=O)C=CC2=O)c([N+](=O)[O-])cc1C	45.0*	/	-2.0	/	/	/	46.2*	71.2*
CCc1ccc(-c2nn(-c3ccccc3)cc2C2SCC(=O)N2Cc2ccco2)cc1 (configuration not stated)	-16.2	19.0	-1.1	5.7	1.4	-8.5	/	/
Cc1cc(C)c(S(=O)(=O)NCc2ccncc2)c(C)c1	31.3*	-1.5	0.7	-8.7	47.1*	-4.5	35.1*	9.1
CCN1CCN(Cc2ccc(NC(=O)CC3Oc4ccc(C)cc4NC3=O)cc2)CC1 (configuration not stated)	34.2*	-2.5	-2.2	-4.9	15.9	-6.0	1.7	3.3
Nc1nc(Nc2cccc(F)c2)nc2ccccc12	31.4*	-2.6	-1.5	-8.3	/	/	24.1	13.3
O=C(CSc1ccc(Cl)cc1)N1CCOCC1	28.6*	-1.8	-2.1	8.6	-5.0	-5.4	-1.5	-4.0
SMILES	GALR2 blocker	PostGolgi ctrl	GALR2 agonist	PostGolgi yeast	S1P2 blocker	S1P2 ag	GALR2 blk conf	BLA inhib ctr
O=C1NC(c2ccccc2)C(C(=O)c2cccs2)C(O)(C(F)(F)F)N1 (configuration not stated)	33.1*	4.4	-3.5	3.2	10.2	-2.5	9.1	-0.1
CSc1nsc(SCC(=O)Nc2nc3ccc(C)cc3s2)n1	8.6	/	-1.3	/	/	/	/	/
CN=C1CC(SC)=C1c1ccc(C)cc1	-0.9	/	-2.6	/	-0.4	2.6	/	/
COc1ccc(CNC(=O)Cn2cc(C(F)(F)F)ccc2=O)cc1	-3.1	/	-2.2	/	/	/	/	/
Fc1cccc(-c2cc3nc(-c4ccccc4)cc(N4CCC5(CC4)OCCO5)n3n2)c1	7.1	/	-0.5	/	-16.6	-4.3	/	/
Cn1c(-c2c(N)n(-c3ccccc3)c3nc4ccccc4nc23)nc2ccccc21	33.1*	/	0.3	/	/	/	34.5*	47.3*
COc1ccc(OCCNc2cc(N3CCCCC3)ccc2[N+](=O)[O-])cc1	1.6	4.8	-3.0	6.6	-33.3	-1.4	/	/
O=C(c1ccc(Cl)cc1Cl)c1ncc(C(F)(F)F)cc1Cl	-3.6	13.4	-2.2	3.3	5.8	-9.8	/	/
CCCNc1ccc(S(=O)(=O)N(CC)CC)cn1	-1.9	/	-3.0	/	/	/	/	/
COc1ccc(-n2c(C)cc(/C=N/Nc3nnc(C)n3N)c2C)cc1	14.3	/	-2.2	/	/	/	/	/
COc1cc(C2NC(=S)NC(O)(C(F)(F)F)C2C(=O)c2cccs2)cc(OC)c1O (configuration not stated)	10.1	/	0.9	/	/	/	/	/
CCC(c1nnnn1C1CCCC1)N1CCN(c2ccccc2F)CC1 (configuration not stated)	-1.5	27.3	-0.2	2.3	-4.8	1.1	/	/
CCCCNS(=O)(=O)c1ccc(S(=O)(=O)NCc2ccncc2)cc1	27.4*	/	-1.7	/	19.1	-3.7	19.7	13.1
CC(=O)Nn1cnc2c(c1=O)C1(CCCCC1)Cc1ccccc1-2	2.3	22.2	-1.2	-5.5	10.3	-7.2	/	/
COc1ccc(NC(=O)c2cc(S(=O)(=O)N(C)C)ccc2N2CCCC2)cc1Cl	28.3*	/	-1.1	/	/	/	2.3	-0.2
CN(C(=S)NC1CCCCC1)C1(c2ccccc2Cl)CCCCC1=O (configuration not stated)	27.4*	/	-0.2	/	/	/	33.7*	8.3
CCCCOCCCNC(=O)c1cccs1	0.0	-1.7	0.7	-1.3	-4.7	0.7	/	/
O=c1[nH][nH]c(-c2ccccc2)c1C=Nc1ccc(Cl)cc1	29.0*	-4.1	-2.9	4.3	17.7	-2.9	18.9	-0.1
COc1cccc([C@@H]2Oc3ccc(OC)cc3C(=O)[C@H]2OC(=O)NCc2ccc3c(c2)OCO3)c1	10.7	/	-1.5	/	/	/	/	/
COCCN1C(=O)N[C@@H](c2ccc(Br)cc2)C(C(C)=O)=C1C	-1.6	/	-0.5	/	/	/	/	/
Oc1sc(C=Nc2ccccc2)c2ccccc12	39.4*	18.1	-2.2	-2.0	32.0	-5.7	29.8*	28.3*
CCOC(=O)C1=C(Cc2ccc(OC)cc2)C(=O)c2ccccc2C1=O	32.0*	12.6	-3.0	18.2	33.5	-14.2	20.4	16.7
Cc1nc(SCC(=O)c2ccc(Cl)cc2)c([N+](=O)[O-])[nH]1	-12.2	15.6	-3.2	-10.4	1.5	-6.4	/	/
O=C(CN1C(=O)COc2ccc(S(=O)(=O)N3CCCC3)cc21)NC1CCCCCCC1	-12.3	/	-0.2	/	/	/	/	/
